Experimental findings from PubChem BioAssay (NCATS) are described below.

Results filed as inconclusive are left out. A number with no mark means an inactive call. Calls follow the shape of the dose curve; as a rule, active = well fitted inhibition curve with a large enough effect; inconclusive = small, poorly fitted or top-dose-only effect; inactive = flat fitted curve, though single readings scatter.
% is scaled to controls: 0 for no effect and ±100 for the full control effect.

Chain of Calcium and integrin-binding protein 1 (Homo sapiens) (Q99828 whole entry, looked up): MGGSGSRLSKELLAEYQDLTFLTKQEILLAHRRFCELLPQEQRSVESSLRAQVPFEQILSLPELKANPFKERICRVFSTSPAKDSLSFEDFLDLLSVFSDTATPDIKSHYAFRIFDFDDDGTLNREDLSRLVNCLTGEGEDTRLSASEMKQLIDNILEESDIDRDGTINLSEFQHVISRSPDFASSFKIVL

The assay addresses Calcium and integrin-binding protein 1 (Homo sapiens) (UniProt Q99828). Description: Primary qHTS for Identification of Calcium Integrin Binding Protein 1 (CIB1) Competitor (AID 1508620).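 Also: GST tagged CIB1 binding a fluorescein labelled alphaIIb integrin peptide tracer; top concentration of the series differs between compounds.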 As to conditions: CIB1-GST / FITC-alphaIIb peptide fluorescence polarization; series mostly up to 114 µM; activity change, negative = inhibition: at the top concentration. Put shortly:
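Fluorescence polarization competition: CIB1-GST (1 uM final) preincubated with compound 15 min at room temperature, then FITC-labeled alphaIIb peptide (100 nM final) added for another 15 min. Polarization read at Ex 480/Em 540.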
(In general: In qHTS, concentration-response curves come from the screen itself.)
`CCN(CC)C(=O)C(c1ccccc1)N1CCN(c2ccc(NC(=O)c3ccccc3-c3cccnc3)cc2F)CC1` (stereo not drawn): the “activity change, negative = inhibition” value is 0.649%. The value for `OC1CCC(Nc2nc(-c3ccccc3)nc3[nH]ccc23)CC1` (stereo not drawn) was -3.59%; that for `N#Cc1ccnc(Nc2cc(C3CCN(C4COC4)CC3)cc(N3CCC(F)(F)C3)n2)c1` was -3.9% [at 57.7 µM]; that for `CC(=O)C1(C)CCC2C3C=C(C)C4=CC(=O)CCC4(C)C3CCC21C` (stereo not drawn) was 1.38%. On to `CC(C)=CCC[C@](C)(O[C@@H]1O[C@H](CO[C@@H]2OC[C@@H](O)[C@H](O)[C@H]2O)[C@@H](O)[C@H](O)[C@H]1O)[C@H]1CC[C@]2(C)[C@@H]1[C@H](O)C[C@@H]1[C@@]3(C)CC[C@H](O[C@@H]4O[C@H](CO)[C@@H](O)[C@H](O)[C@H]4O)C(C)(C)[C@@H]3CC[C@]12C`, for which the “activity change, negative = inhibition” value is -7.27% [at 57.7 µM].

With `C=C1CCC[C@]2(C)CC/C(=C(/CO)C(=O)OC)C[C@@H]12`, the “activity change, negative = inhibition” value is 1.79%. With `O=C(NC[C@H]1CN(c2ccc(N3CCOCC3=O)cc2)C(=O)O1)c1ccc(Cl)s1`, the “activity change, negative = inhibition” value was 3.2%.

Consider `C=C1CC[C@@H]2[C@](C)(CO)[C@H](O)CC[C@@]2(C)[C@@H]1/C=C/C1=CCOC1=O`, for which the “activity change, negative = inhibition” value is -0.699% [at 57.7 µM]. With `CC(=O)O[C@H]1[C@H](O)C[C@@]2(C)C(CC[C@]3(C)C2CC=C2C4CC(C)(C)CC[C@]4(C(=O)O)CC[C@]23C)C1(C)C` (stereo partly drawn), the “activity change, negative = inhibition” value was -3.12% [at 57.7 µM].

In the case of `COc1c2c(c(C)c3c1C(=O)OC3)O[C@@]1(C)C[C@@H](OC(C)=O)[C@]34O[C@](OC)(CC[C@]3(C)[C@H]1C2)OC4(C)C`, the “activity change, negative = inhibition” value is 4.59% [at 57.7 µM]. For `C=C1/C(=C/C=C2\CCC[C@]3(C)[C@@H]([C@H](C)/C=C/[C@@H](C)C(C)C)CC[C@@H]23)C[C@@H](O)C[C@@H]1O`, the “activity change, negative = inhibition” value was 4.66%.

In the case of `CC(=O)OC1C(O)CC2(C)C(CCC3(C)C2CC=C2C4C5(CCC(CO[C@@H]6O[C@H](CO)[C@@H](O)[C@H](O)[C@H]6O)(OC5=O)C4(C)O)C(O)CC23C)C1(C)C` (stereo partly drawn), the “activity change, negative = inhibition” value was -1.88% [at 30.2 µM]. For the compound `CC(=O)OC/C(=C/C(=O)O)CC[C@@H]1C(C=O)=CC[C@@H]2C(C)(C)CCC[C@@]12C`, the “activity change, negative = inhibition” value was -2.47% [at 57.7 µM]. For `C/C=C/C=C/C=C/C(=O)O[C@@H]1C=C(CO)C(O)(C(=O)OC)[C@@]2(C)CCCC(C)(C)C12` (stereo partly drawn), the “activity change, negative = inhibition” value was -0.819% [at 57.7 µM]. Take `Cc1ccc(C(C)C)c(O[C@@H]2O[C@H](CO)[C@@H](O)[C@H](O)[C@H]2O)c1`: the “activity change, negative = inhibition” value is 2.21% [at 57.7 µM].

In the case of `OC[C@H]1O[C@@H](OC/C=C/c2ccc(O)cc2)[C@H](O)[C@@H](O)[C@@H]1O`, the “activity change, negative = inhibition” value is 0.143% [at 57.7 µM]. With `CC/C=C\CC1C(=O)C=CC1(CCCCC1CCC(=O)O1)OC(C)=O` (stereo not drawn), the “activity change, negative = inhibition” value was -4.57% [at 57.7 µM].

As for `COc1cc2ncnc(Nc3ccc(O)c(Br)c3)c2cc1OC`, the “activity change, negative = inhibition” value is -3.82%.

For the compound `NC(=O)CCCSc1nc(N)nc(-c2c(Cl)cc3c4c(cccc24)COC3)n1`, the “activity change, negative = inhibition” value is -1.09%.

On to `Cc1noc(-c2ccc(-c3ccc(CC(=O)O)cc3)cc2)c1NC(=O)O[C@H](C)c1ccccc1Cl`, for which the “activity change, negative = inhibition” value was -7.63%.

With `CC(C)n1cnc2c(-c3cnc(N)nc3)nc(N3CCOCC3)nc21`, the “activity change, negative = inhibition” value is 1.52% [at 57.7 µM]. Regarding `CC1(C)CCC(C)(C)c2cc(C#Cc3ccc(C(=O)O)cc3)ccc21`, the “activity change, negative = inhibition” value was -22.1%. Regarding `O=C(/C=C/c1ccccc1O)O[C@@H]1O[C@H](CO)[C@@H](O)[C@H](O)[C@H]1O`, the “activity change, negative = inhibition” value is 4.83% [at 57.7 µM]. In the case of `C=C(C)C(=O)O[C@H]1[C@H]2C(=C)C(=O)O[C@@H]2/C=C(\CO)CC/C=C(/C=O)[C@@H]1O`, the “activity change, negative = inhibition” value is -4.31% [at 57.7 µM].

In the case of `Cc1cc(-c2ncc(-c3cccnc3)cc2/C=C/c2ccccc2)cnc1-c1cccnc1`, the “activity change, negative = inhibition” value is -0.212%. In the case of `Cc1cc2ncc(C(=O)NCC(C)(C)NCC(=O)N3CCC[C@H]3C#N)cn2n1`, the “activity change, negative = inhibition” value was -9.89%. For the compound `O=C(NO)c1cnc(N2CCN(S(=O)(=O)c3ccc4ccccc4c3)CC2)nc1`, the “activity change, negative = inhibition” value was -7.41% [at 57.7 µM]. Turning to `CCC/C=C/C(=O)O[C@H]1CC(C)(C)CC2[C@@]13[C@H](O)C[C@]1(C)[C@@]2(CCC2[C@@]4(C)CC[C@H](O[C@@H]5O[C@H](C(=O)O)[C@@H](O)[C@H](O[C@@H]6O[C@H](CO)[C@H](O)[C@H](O)[C@H]6O[C@@H]6O[C@@H](C)[C@H](O)[C@@H](O)[C@H]6O[C@@H]6OC[C@](O)(CO)[C@H]6O)[C@H]5O[C@@H]5O[C@H](CO)[C@H](O)[C@H](O)[C@H]5O)C(C)(C)C4CC[C@]21C)O[C@H]3O` (stereo partly drawn), the activity change, negative = inhibition is 4.06% [at 12.4 µM]. Regarding `C=C1C(=O)OC[C@@H]1C/C=C(\C)CC1CC(C)C(=O)O1` (stereo partly drawn), the “activity change, negative = inhibition” value was 5.15%. Consider `CC(=O)O[C@]1(C(C)=O)CC[C@H]2[C@@H]3CCC4=CC(=O)CCC4=C3[C@@H](c3ccc(N(C)C)cc3)C[C@@]21C`, for which the “activity change, negative = inhibition” value is -4.5%. With `CC1(C)SCCN(S(=O)(=O)c2ccc(Oc3ccncc3)cc2)[C@H]1C(=O)NO`, the “activity change, negative = inhibition” value is -4.68%. For `c1cc(-c2cnn3cc(-c4ccc(N5CCNCC5)cc4)cnc23)c2cccnc2c1`, the “activity change, negative = inhibition” value is 4.06%. Turning to `O=C(Cc1cccc(OC(F)(F)F)c1)Nc1ccc(CCCCc2nnc(NC(=O)Cc3ccccn3)s2)nn1`, the “activity change, negative = inhibition” value was -0.0582% [at 57.7 µM]. `C/C(=N\N=C(N)N)c1cc(NC(=O)CCCCCCCCC(=O)Nc2cc(/C(C)=N/N=C(N)N)cc(/C(C)=N/N=C(N)N)c2)cc(/C(C)=N/N=C(N)N)c1`: the “activity change, negative = inhibition” value was 75.8%. On to `C=C1C(=O)O[C@H]2C1CCC(C)=C1C(=O)C=C(C)[C@@]12O` (stereo partly drawn), for which the “activity change, negative = inhibition” value was -11.9%. As to `CC(O)(C(=O)O)C1CCC2(C)C1CCC1(C)C2CCC2C3(C)CCC(O)C(C)(COC4OC(CO)C(O)C(O)C4O)C3CCC21C` (stereo not drawn), the “activity change, negative = inhibition” value is -10.8% [at 30.2 µM]. With `O=C(Nc1nc2cc(C(F)(F)F)cc(NC3CC3)n2n1)c1cccnc1`, the “activity change, negative = inhibition” value is 1.45%.

Turning to `C[C@@H]1O[C@@H](O[C@H]2[C@@H](OC(=O)[C@]34CCC(C)(C)CC3C3=CCC5[C@@]6(C)C[C@H](O)[C@H](O[C@@H]7O[C@H](CO)[C@@H](O)[C@H](O)[C@H]7O[C@@H]7OC[C@@H](O)[C@H](O)[C@H]7O)[C@@](C)(C(=O)O)C6CC[C@@]5(C)[C@]3(C)CC4)OC[C@H](O)[C@@H]2O)[C@H](O)[C@H](O)[C@H]1O[C@@H]1OC[C@@H](O)[C@H](O)[C@H]1O` (stereo partly drawn), the activity change, negative = inhibition was -5.44% [at 12.4 µM].
